Data reported in ChEMBL document CHEMBL3988442, “University of Dundee, Small-Polar-MMV Screening Library” (2021).
Screen size: about 48,000 compounds; about 13,000 (27%) showed an effect of 50% or more. This is one part of the list.

system: Wolbachia pipientis; test: Anti-Wolbachia Cell-Based Screen; type: functional; design: scale not given: in the data most compounds retested in dose-response had high values; settings: 5 µM

| SMILES | Percent Effect [%] |
| --- | --- |
| CC(C)Nc1nc2c(c(NC3CC3)n1)CN(C(=O)c1ccsc1)CC2 | 4.633 |
| CCn1cc(C(=O)NCc2csc(Br)c2)cn1 | -5.042 |
| Cc1ccoc1C(=O)NCCOc1ccc(C(F)(F)F)cn1 | -4.463 |
| CS(=O)(=O)CCC(=O)Nc1cc(Cl)c(Cl)cn1 | -8.334 |
| COCc1csc(NC(=O)NCc2ncccc2C)n1 | -7.53 |
| CSC(C)(C)CNC(=O)NCCC1CCN(C)CC1 | 0.9558 |
| CN1CCN([C@@H]2CCN(C3CCOC3)[C@H]2Cc2cnn(C)c2)CC1.O=C(O)C(F)(F)F.O=C(O)C(F)(F)F.O=C(O)C(F)(F)F (stereo partly drawn) | -5.901 |
| CC(C)NC(=O)N1CCN2C(=O)N(Cc3ccc(F)cc3)C[C@H]2C1 | 1.439 |
| CCOC(=O)NC(CNC(=O)c1ncccn1)CC(C)C (stereo not drawn) | 3.45 |
| Cc1ncc(CNC(=O)c2oc3ccccc3c2CN(C)C)s1 | -2.973 |
| COc1ccc(CC(=O)N2CCCCC2Cn2cccn2)cc1 (stereo not drawn) | 136.1 |
| CNc1nc(C(=O)N2CCCn3nc(C(=O)N4CCCC4)cc3C2)cs1 | 132.4 |
| N#Cc1ccc(Cl)cc1N1CCC(OC2CCOCC2)CC1 | 1.592 |
| CC(C)NC(=O)C1CCN(Cn2ccc(-c3ccc(F)cc3)n2)CC1 | 3.574 |
| Cc1noc(C)c1C(=O)N1Cc2ncn(C)c2C(COCC2CC2)C1.O=C(O)C(F)(F)F (stereo not drawn) | 110.4 |
| CCCOC(=O)NCCC1CN(c2cnn(C)c(=O)c2)CCO1 (stereo not drawn) | 96.42 |
| Cl.O=C(Nc1cccc(C(=O)OCC2CCCN2)c1)c1ccoc1 (stereo not drawn) | -16.18 |
| COc1ncccc1-c1nc(-c2ccccn2)nn1C1CCS(=O)(=O)C1 (stereo not drawn) | 10.63 |
| COc1nc2c(cc1C(=O)NCCCc1nnc(N)s1)CCC2 | 10.88 |
| CN(C)C(=O)CO[C@H]1CO[C@@]2(CCN(Cc3ccsc3)C2)C1.O=C(O)C(F)(F)F | -11.41 |
| CC(C)Oc1ncnc2c1CCN(Cc1cccs1)CC2 | 10.07 |
| COCCN1CCc2cc(C(=O)NC(C)C)c(NCC(C)C)nc2CC1.O=C(O)C(F)(F)F.O=C(O)C(F)(F)F | 1.817 |
| COCCNc1ccccc1CNC(=O)C1CCCOC1 (stereo not drawn) | -2.92 |

| SMILES | Percent Effect [%] |
| --- | --- |
| Cc1cccc(C(=O)NCc2ccc(N3CCCCC3)nc2)n1 | -4.595 |
| O=C(OC1CCC1)c1ncccc1OCC(F)(F)F | -10.44 |
| O=C(CC1CCCCC1)NC1CCCCNC1=O (stereo not drawn) | 129.3 |
| CCc1cnc(N2CCN(CC(=O)Nc3c(C)n[nH]c3C)CC2)s1 | -15.52 |
| Cc1csc(CNC(=O)NC2CCN(c3ncccn3)CC2)n1 | 3.023 |
| Cc1ccccc1-n1cc(-c2ccnc(N3CCCC(O)C3)n2)cn1 (stereo not drawn) | 107.7 |
| CS(=O)(=O)N1CCN(CC(O)COc2ccc(Cl)cc2)CC1 (stereo not drawn) | 153.2 |
| CS(=O)(=O)NC[C@H]1Cn2c(-c3ccc(Cl)cc3)cnc2CO1 | -25.96 |
| Cc1nc(-c2cc(C(=O)N3CCN(C)CC3)c3ccccn23)cn1C | 1.368 |
| Cc1cccc2c(CCNS(=O)(=O)C3CCOC3)c[nH]c12 (stereo not drawn) | 14.98 |
| O=C(Nc1ccnc(OC2CCOC2)c1)c1ccccc1Cl (stereo not drawn) | 70.82 |
| CN(C)C(=O)CN1CCCN(CC2CCOc3ccccc3C2)CC1 (stereo not drawn) | -6.111 |
| Cc1c[nH]nc1C1CCN(S(=O)(=O)N(C)C)CC1 | -12.28 |
| CNc1cncc(C2CCN(C(=O)c3coc(C)n3)CC2)n1 | 81.53 |
| O=C(NCCOCCO)c1cnc(-c2ccccc2)nc1O | -4.282 |
| Cc1nc(C2CCCN2CC(=O)Nc2c(C)nn(C)c2C)no1 (stereo not drawn) | -17.15 |
| CCOc1cc(CNC(=O)N2CCC(Cc3cnn(C)c3)C2)ccn1 (stereo not drawn) | 0.1866 |
| O=C(NCC1CC1)[C@H]1C[C@@H]2CN(C(=O)NCC3CCCCC3)C[C@H]1O2 | 9.811 |
| CCn1c(CN(C)C)nnc1C1CCN(Cc2ccc(Cl)cc2F)CC1 | -5.252 |
| CCn1nc(C)c2ccn(CC(=O)NC(C)C)c(=O)c21 | 83.24 |
| CCC(O)CN1CCN(C(=O)c2sccc2C(C)C)CC1 (stereo not drawn) | 113.4 |
| CC(C)(O)CN1CCN(C(=O)COCC2CC2)CC1 | 6.995 |
| CCOCCN1CCN(CCCc2nnnn2-c2ccccc2)CC1 | -8.911 |

| SMILES | Percent Effect [%] |
| --- | --- |
| CCCC(=O)N1CCc2c(CNS(C)(=O)=O)cncc2C1.Cl | 100.5 |
| Cc1cc(Cl)ccc1-n1ncc(C(=O)NCC2COC(C)(C)O2)c1N (stereo not drawn) | 154.2 |
| O=C(CN1CCNC1=O)NCc1ccc2sccc2c1 | 117.7 |
| O=C(C1CCC1)N1CCC2(COCc3cnc(N4CCOCC4)nc32)C1 (stereo not drawn) | -15.94 |
| CCc1nc(CNC(=O)c2ccc(C(C)N3CCCCC3)o2)cc(=O)[nH]1 (stereo not drawn) | -0.08952 |
| Cn1cc(-c2csc(N3CCCCCC3)n2)cn1 | -2.114 |
| CCC[C@H]1CN(CCCO)C[C@@H]1NC(=O)Cn1cc(C)cn1 | -8.445 |
| CC(=O)Nc1ccc(CNC(=O)CNCc2snnc2C)cc1 | -4.998 |
| CNc1ncc(C(=O)N2CCCC(CO)(CCCOC)C2)cn1 (stereo not drawn) | -3.097 |
| CCOCc1nn(C)c2c1CN(Cc1cccs1)CC2.O=C(O)C(F)(F)F | 87.87 |
| CN1CCN(C(=O)[C@@H]2CCO[C@@H]3CCN(c4ncccn4)C[C@@H]32)CC1 | -8.422 |
| Nc1ccnc(CNc2cc(F)ccc2OCC2CCCO2)n1 (stereo not drawn) | -8.979 |
| Cc1cc(C(=O)N2C[C@@H]3COC[C@]3(c3nnc(C(C)C)o3)C2)on1 | 3.18 |
| NCc1cn(-c2ccccc2C(=O)NCc2ccccc2)cn1 | 2.452 |
| CCn1cnnc1CNC(=O)Cc1ccc2c(c1)OCCO2 | 101.5 |
| CC(=O)N1CCOCC2(CCN(Cc3ccc(C)s3)CC2)C1.O=C(O)C(F)(F)F | -6.944 |
| CCC[C@H]1CN(Cc2ccc(N(C)C)nc2)C[C@@H]1NS(=O)(=O)CC | 9.48 |
| CC(C)CNC(=O)c1nc2c(s1)CCN(C(=O)c1ccc(Cl)cc1)CC2 | -4.208 |
| COCC1CN(Cc2ccccn2)Cc2cn(C)nc21.O=C(O)C(F)(F)F.O=C(O)C(F)(F)F.O=C(O)C(F)(F)F (stereo not drawn) | -7.522 |
| CCc1nc(C)c(C(=O)N2CCCC(c3noc(C)n3)C2)s1 (stereo not drawn) | -3.627 |
| Cc1nccn1Cc1cccc(CNC(=O)c2ccn(C)c(=O)c2)c1 | 4.832 |
| Cc1nn(C)c(C)c1NC(=O)CNC(c1ccccc1)C1CCC1 (stereo not drawn) | -2.911 |
